A number with no mark means an inactive call.
Target: ACLY (lysine site: K991) (UniProt P53396)
Assay: lysine labeling ratio R10:1 (500 µM / 50 µM probe), SILAC-ABPP in living cells; higher = lower intrinsic lysine reactivity toward the probe, active = 2 or less
Conditions: HeLa; probe concentrations 500 vs 50 µM
Experimental: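 Living HeLa cells (SILAC light/heavy) in PBS at room temperature were labeled with 50 µM versus 500 µM of the lysine-reactive, reductant-cleavable probe OPA-S-S-alkyne (SILAC labeling time not stated). Probe-modified peptides were CuAAC-biotinylated, captured on neutravidin and eluted with DTT/IAA, then quantified by LC-MS/MS. R = median peptide ratio per lysine (500/50 µM), combined over 3 forward and 3 reverse SILAC replicates. Ratios are capped at 20; R < 2 = hyper-reactive.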

Sequence of ACLY (lysine site: K991) (P53396 whole entry): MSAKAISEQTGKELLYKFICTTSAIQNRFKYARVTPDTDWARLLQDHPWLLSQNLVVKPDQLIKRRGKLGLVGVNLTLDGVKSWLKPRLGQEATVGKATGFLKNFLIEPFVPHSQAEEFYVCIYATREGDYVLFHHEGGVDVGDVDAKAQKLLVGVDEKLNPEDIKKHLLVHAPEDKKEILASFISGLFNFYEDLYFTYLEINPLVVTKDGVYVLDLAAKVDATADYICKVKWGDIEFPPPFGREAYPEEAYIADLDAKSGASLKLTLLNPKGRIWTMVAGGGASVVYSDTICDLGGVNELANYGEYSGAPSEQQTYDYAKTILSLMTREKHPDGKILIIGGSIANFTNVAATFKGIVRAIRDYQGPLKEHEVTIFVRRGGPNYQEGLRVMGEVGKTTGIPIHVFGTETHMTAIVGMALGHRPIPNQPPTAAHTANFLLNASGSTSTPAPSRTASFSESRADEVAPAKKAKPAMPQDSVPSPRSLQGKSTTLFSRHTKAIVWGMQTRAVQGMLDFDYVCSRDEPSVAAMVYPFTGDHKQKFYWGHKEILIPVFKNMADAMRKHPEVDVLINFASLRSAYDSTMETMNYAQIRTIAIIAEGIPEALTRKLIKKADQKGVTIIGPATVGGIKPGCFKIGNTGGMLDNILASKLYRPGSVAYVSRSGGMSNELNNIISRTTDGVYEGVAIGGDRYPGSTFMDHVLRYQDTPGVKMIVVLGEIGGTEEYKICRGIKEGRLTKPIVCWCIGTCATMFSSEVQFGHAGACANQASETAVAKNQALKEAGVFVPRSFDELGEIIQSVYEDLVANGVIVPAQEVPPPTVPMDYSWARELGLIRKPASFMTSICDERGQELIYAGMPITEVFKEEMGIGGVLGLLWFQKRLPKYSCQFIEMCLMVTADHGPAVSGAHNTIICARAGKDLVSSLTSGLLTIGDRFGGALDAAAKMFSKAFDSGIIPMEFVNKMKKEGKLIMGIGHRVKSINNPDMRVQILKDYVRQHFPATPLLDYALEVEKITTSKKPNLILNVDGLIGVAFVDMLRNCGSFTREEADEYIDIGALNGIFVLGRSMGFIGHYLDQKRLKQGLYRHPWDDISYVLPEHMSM

Row | Compound | lysine labeling ratio R10:1
1 | C#CCNC(=O)CCSSCCC(=O)NCCc1ccc(C=O)c(C=O)c1 | 2.27

Source: the supplement of paper PMC11001985
